{"source": "PubChem BioAssay (Tox21)", "note": "Results filed as inconclusive are left out. Activity calls are given as the source filed them. The call rests on the fitted dose curve. On the % scale 0 is the no-effect control and ±100 the full control effect."}
{"assay": "p53 small molecule agonists, cell-based qHTS assay with human liver microsomes (AID 1963577);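 further: p53 response element beta-lactamase reporter cells with liver microsomes plus NADPH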", "settings": "HCT-116 p53RE-bla with human liver microsomes, ratio, 16 h; series mostly up to 66 µM; activation: at the top concentration", "outline": "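With metabolic activation: human liver microsomes (0.5 mg/mL final) plus NADPH (0.5 mg/mL final) added alongside compounds to p53RE-bla cells; 16 h 37 C exposure; beta-lactamase read by LiveBLAzer fluorescence.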"}
{"smiles": "C/C=C/C(=O)C1=C(C)C=CCC1(C)C", "activation": "2.61% (inactive)"}
{"smiles": "CC(C)=CCC/C(C)=C/C#N", "activation": "-10.3% (inactive)"}
{"smiles": "C1CSCCS1", "activation": "0.813% (inactive)"}
{"smiles": "CCCCCCCCS(=O)(=O)Cl", "activation": "2.65% (inactive)"}
{"smiles": "O=C1CC2CC1C1CCCC21", "note": "(stereo not drawn)", "activation": "0.394% (inactive)"}
{"smiles": "NNc1nncc2ccccc12", "Potency": "inactive"}
{"smiles": "CCC(=O)O[C@@H]1C[C@H]2CC[C@]1(C)C2(C)C", "activation": "-0.326% (inactive)"}
{"smiles": "CC1(C)C(C=C(Cl)Cl)C1C(=O)OCc1cccc(Oc2ccccc2)c1", "note": "(stereo not drawn)", "activation": "-1.36% (inactive)"}
{"smiles": "CC(C)c1ccc(C=O)cc1", "activation": "-1.82% (inactive)"}
{"smiles": "OCCC(F)(F)C(F)(F)C(F)(F)C(F)(F)C(F)(F)C(F)(F)F", "activation": "3.62% (inactive)"}
{"smiles": "COCCCOc1ccnc(CS(=O)c2nc3ccccc3[nH]2)c1C", "note": "(stereo not drawn)", "Potency": "inactive"}
{"smiles": "CC(=O)Nc1ncc([N+](=O)[O-])s1", "activation": "-2.82% [at 30.3 µM] (inactive)"}
{"smiles": "CC(C)(C)NC(N)=O", "activation": "-1.65% (inactive)"}
{"smiles": "CC(=O)[C@H]1CC[C@H]2[C@@H]3CCC4=CC(=O)CC[C@]4(C)[C@H]3CC[C@]12C", "Potency": "inactive"}
{"smiles": "NC(=O)CCCCC(N)=O", "activation": "-0.491% (inactive)"}
{"smiles": "Nc1ccc(N)c(Cl)c1", "Potency": "inactive"}
{"smiles": "CS(=O)(=O)O", "activation": "0.0133% (inactive)"}
{"smiles": "CCCCCCCCOCCC#N", "activation": "1.33% (inactive)"}
{"smiles": "O=C(O)c1ccccc1OP(=O)(O)O", "activation": "-2.23% [at 30.3 µM] (inactive)"}
{"smiles": "CCOC(=O)CN1CCCC1=O", "activation": "11% [at 30.3 µM] (inactive)"}
{"smiles": "CC(=O)O[C@H]1C[C@@H]2CC[C@@]1(C)C2(C)C", "activation": "0.657% (inactive)"}
{"smiles": "BrC1CCC(Br)C(Br)CCC(Br)C(Br)CCC1Br", "note": "(stereo not drawn)", "activation": "-2.75% (inactive)"}
{"smiles": "O=C(O)c1cc(=O)c2c(OCC(O)COc3cccc4oc(C(=O)O)cc(=O)c34)cccc2o1", "Potency": "inactive"}
{"smiles": "C=CC(=O)NC(C)C", "activation": "0.425% (inactive)"}
{"smiles": "O=S(=O)(O)c1cccc2ccccc12", "activation": "1.5% (inactive)"}
{"smiles": "CC(C)CCCCCCc1ccc(O)cc1", "activation": "5.97% (inactive)"}
{"smiles": "CN(C)C(=O)Oc1ccc[n+](C)c1", "activation": "-2% [at 30.3 µM] (inactive)"}
{"smiles": "O=c1[nH]c(=O)c2cn[nH]c2[nH]1", "activation": "-2.62% (inactive)"}
{"assay": "p53 small molecule agonists, cell-based qHTS assay with rat liver microsomes (AID 1963578)", "settings": "HCT-116 p53RE-bla, beta-lactamase ratio, 16 h; series mostly up to 66 µM; activation: at the top concentration", "outline": "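Metabolic activation by rat liver microsomes and NADPH, each 0.5 mg/mL final, added right after compounds to p53RE-bla reporter cells (4,000/well, plated 5 h earlier). 16 h at 37 C, then LiveBLAzer substrate for 2 h at room temperature in the dark; fluorescence read-out.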"}
{"smiles": "C1CSCCS1", "activation": "-2.17% (inactive)"}
{"smiles": "CCCCCCCCS(=O)(=O)Cl", "activation": "2.14% (inactive)"}
{"smiles": "O=C1CC2CC1C1CCCC21", "note": "(stereo not drawn)", "activation": "0.487% (inactive)"}
{"smiles": "NNc1nncc2ccccc12", "Potency": "inactive"}
{"smiles": "CCC(=O)O[C@@H]1C[C@H]2CC[C@]1(C)C2(C)C", "activation": "0.659% (inactive)"}
{"smiles": "CC1(C)C(C=C(Cl)Cl)C1C(=O)OCc1cccc(Oc2ccccc2)c1", "note": "(stereo not drawn)", "Potency": "inactive"}
{"smiles": "CC(C)c1ccc(C=O)cc1", "activation": "-1.14% (inactive)"}
{"smiles": "OCCC(F)(F)C(F)(F)C(F)(F)C(F)(F)C(F)(F)C(F)(F)F", "activation": "0.233% (inactive)"}
{"smiles": "COCCCOc1ccnc(CS(=O)c2nc3ccccc3[nH]2)c1C", "note": "(stereo not drawn)", "Potency": "inactive"}
{"smiles": "NC(=O)c1ccccc1Cl", "activation": "1.14% (inactive)"}
{"smiles": "CC(=O)Nc1ncc([N+](=O)[O-])s1", "activation": "-1.96% [at 30.3 µM] (inactive)"}
{"smiles": "CC(C)(C)NC(N)=O", "activation": "-0.504% (inactive)"}
{"smiles": "Nc1ccc(N)c(Cl)c1", "Potency": "inactive"}
{"smiles": "CS(=O)(=O)O", "activation": "0.831% (inactive)"}
{"smiles": "CCCCCCCCOCCC#N", "activation": "-2.95% (inactive)"}
{"smiles": "CC(=O)O[C@H]1C[C@@H]2CC[C@@]1(C)C2(C)C", "activation": "0.157% (inactive)"}
{"smiles": "CC(=O)CC(C)(C)C1CCCCC1", "activation": "0.412% (inactive)"}
{"smiles": "C=CC(=O)NC(C)C", "activation": "-0.669% (inactive)"}
{"smiles": "O=S(=O)(O)c1cccc2ccccc12", "activation": "0.23% (inactive)"}
{"smiles": "CN(C)C(=O)Oc1ccc[n+](C)c1", "activation": "-3.76% [at 30.3 µM] (inactive)"}
{"smiles": "CN(CC1(C)CCCO1)S(=O)(=O)c1ccc(Cl)c(S(N)(=O)=O)c1", "note": "(stereo not drawn)", "activation": "0.612% [at 30.3 µM] (inactive)"}
{"assay": "p53 small molecule agonists, cell-based qHTS assay with human liver microsomes: qHTS cell viability counter screen (AID 1963579); further: nearly all actives have a fitted effect of over 45% in size; further: potency means the concentration at half of the fitted maximal effect", "settings": "p53RE-bla HCT-116 viability, ATP luminescence, 16 h, HLM; series mostly up to 66 µM; activity change, negative = cytotoxicity: at the top concentration", "outline": "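Metabolic activation used human liver microsomes and NADPH, both 0.5 mg/mL final, over 16 hours at 37 C on p53RE-bla cells (4,000/well). Cytotoxicity measured by CellTiter-Glo luminescence, 30 min at room temperature.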"}
{"smiles": "C/C=C/C(=O)C1=C(C)C=CCC1(C)C", "activity change, negative = cytotoxicity": "-0.36% (inactive)"}
{"smiles": "O=C1CC2CC1C1CCCC21", "note": "(stereo not drawn)", "activity change, negative = cytotoxicity": "2.92% (inactive)"}
{"smiles": "Cc1ccc2oc(=O)ccc2c1", "Potency": "inactive"}
{"smiles": "CCC(=O)O[C@@H]1C[C@H]2CC[C@]1(C)C2(C)C", "activity change, negative = cytotoxicity": "0.182% (inactive)"}
{"smiles": "OCc1ccccc1", "Potency": "inactive"}
{"smiles": "CC1(C)C(C=C(Cl)Cl)C1C(=O)OCc1cccc(Oc2ccccc2)c1", "note": "(stereo not drawn)", "Potency": "inactive"}
{"smiles": "CCCCC(CC)COCC1CO1", "note": "(stereo not drawn)", "Potency": "inactive"}
{"smiles": "CC(C)c1ccc(C=O)cc1", "activity change, negative = cytotoxicity": "10.6% (inactive)"}
{"smiles": "OCCC(F)(F)C(F)(F)C(F)(F)C(F)(F)C(F)(F)C(F)(F)F", "activity change, negative = cytotoxicity": "14.2% (inactive)"}
{"smiles": "COCCCOc1ccnc(CS(=O)c2nc3ccccc3[nH]2)c1C", "note": "(stereo not drawn)", "Potency": "inactive"}
{"smiles": "OC[C@H]1O[C@@H]2O[C@H]3[C@H](O)[C@@H](O)[C@@H](O[C@H]4[C@H](O)[C@@H](O)[C@@H](O[C@H]5[C@H](O)[C@@H](O)[C@@H](O[C@H]6[C@H](O)[C@@H](O)[C@@H](O[C@H]7[C@H](O)[C@@H](O)[C@@H](O[C@H]8[C@H](O)[C@@H](O)[C@@H](O[C@H]1[C@H](O)[C@H]2O)O[C@@H]8CO)O[C@@H]7CO)O[C@@H]6CO)O[C@@H]5CO)O[C@@H]4CO)O[C@@H]3CO", "Potency": "inactive"}
{"smiles": "NC(=O)c1ccccc1Cl", "activity change, negative = cytotoxicity": "-1.12% (inactive)"}
{"smiles": "CC(=O)Nc1ncc([N+](=O)[O-])s1", "activity change, negative = cytotoxicity": "16.7% [at 30.3 µM] (inactive)"}
{"smiles": "CC(=O)[C@H]1CC[C@H]2[C@@H]3CCC4=CC(=O)CC[C@]4(C)[C@H]3CC[C@]12C", "activity change, negative = cytotoxicity": "-24.2% (inactive)"}
{"smiles": "NC(=O)CCCCC(N)=O", "activity change, negative = cytotoxicity": "9.35% (inactive)"}
{"smiles": "Nc1ccc(N)c(Cl)c1", "Potency": "inactive"}
{"smiles": "CS(=O)(=O)O", "activity change, negative = cytotoxicity": "1.72% (inactive)"}
{"smiles": "O=C(O)c1ccccc1OP(=O)(O)O", "activity change, negative = cytotoxicity": "-11.8% [at 30.3 µM] (inactive)"}
{"smiles": "CCOC(=O)C(C)Oc1ccc(Oc2cnc3cc(Cl)ccc3n2)cc1", "note": "(stereo not drawn)", "Potency": "inactive"}
{"smiles": "COS(C)(=O)=O", "Potency": "inactive"}
{"smiles": "CC(=O)O[C@H]1C[C@@H]2CC[C@@]1(C)C2(C)C", "activity change, negative = cytotoxicity": "-4.83% (inactive)"}
{"smiles": "BrC1CCC(Br)C(Br)CCC(Br)C(Br)CCC1Br", "note": "(stereo not drawn)", "Potency": "inactive"}
{"smiles": "O=C(O)c1cc(=O)c2c(OCC(O)COc3cccc4oc(C(=O)O)cc(=O)c34)cccc2o1", "Potency": "inactive"}
{"smiles": "CC(=O)CC(C)(C)C1CCCCC1", "activity change, negative = cytotoxicity": "10.9% (inactive)"}
{"smiles": "C=CC(=O)NC(C)C", "activity change, negative = cytotoxicity": "0.31% (inactive)"}
{"smiles": "CC(C)CCCCCCc1ccc(O)cc1", "Potency": "41.5 µM (active)"}
{"smiles": "O=c1[nH]c(=O)c2cn[nH]c2[nH]1", "activity change, negative = cytotoxicity": "-7.67% (inactive)"}
{"smiles": "CN(CC1(C)CCCO1)S(=O)(=O)c1ccc(Cl)c(S(N)(=O)=O)c1", "note": "(stereo not drawn)", "activity change, negative = cytotoxicity": "8.61% [at 30.3 µM] (inactive)"}
{"smiles": "CC(C)(Oc1ccc(CCNC(=O)c2ccc(Cl)cc2)cc1)C(=O)O", "Potency": "inactive"}
